PrPC TRFRET: cell surface PrPC inhibition, primary TR-FRET screen; P04156; TR-FRET read-out; inhibition, % at 13.8 µM; actives 0.43% (n = 370,000); AID 720596; in the data active means inhibition above about 24%; further: 0% = median of the test wells and 100% = reference compound wells
Rv3671c protease: inhibits the M. tuberculosis serine protease Rv3671c | AID 2606 | inhibition, % at 5.96 µM | P9WHR9 | actives 0.048% (n = 320,000); in the data active means inhibition above about 38%;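 further: extracellular domain of Rv3671c used as enzyme; 0% = enzyme with DMSO and 100% = no enzyme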
Target sequence (P9WHR9 whole entry, looked up, the tested form may be a part): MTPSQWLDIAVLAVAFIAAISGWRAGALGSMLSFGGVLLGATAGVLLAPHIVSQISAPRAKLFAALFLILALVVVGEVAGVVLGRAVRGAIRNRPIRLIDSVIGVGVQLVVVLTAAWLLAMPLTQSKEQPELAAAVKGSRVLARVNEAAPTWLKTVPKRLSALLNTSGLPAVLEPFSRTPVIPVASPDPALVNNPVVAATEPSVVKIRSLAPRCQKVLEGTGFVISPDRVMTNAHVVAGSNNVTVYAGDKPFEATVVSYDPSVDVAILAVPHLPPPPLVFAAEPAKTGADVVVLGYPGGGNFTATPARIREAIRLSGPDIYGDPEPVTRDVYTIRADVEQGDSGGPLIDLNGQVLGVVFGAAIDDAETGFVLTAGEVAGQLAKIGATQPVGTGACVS
FadD28 binding: blocks FadD28 binding to the bisubstrate probe; fluorescence polarization; inhibition, % at 12.5 µM; actives 0.22% (n = 360,000); in the data active means inhibition above about 8.5%, passing the limit was not always enough; inconclusive means no clear call, values can overlap the other calls
UGM FP inh: blocks M. tuberculosis UGM enzyme. P9WIQ1. purified UGM, fluorescence polarization probe displacement. inhibition, % at 10 µM. actives 0.06% (n = 320,000). AID 504406; in the data active means inhibition above about 10%, passing the limit was not always enough; inconclusive means no clear call, values can overlap the other calls
SSB-PriA inh: blocks PriA binding to SSB C-terminal tail; AlphaScreen SSBct-PriA binding, biotinylated peptide; inhibition, % at 33 µM; actives 0.6% (n = 430,000); AID 1272365; in the data active means inhibition mostly above about 37%, no sharp cut-off; inactive means mostly below about 20%;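 further: plate controls were negative control peptide for no effect and reference peptide for full effect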
PrP UTR inh: inhibition of PrP 5' UTR reporter expression; cell-based PrP 5' UTR mRNA reporter, plate reader; inhibition, % (concentration not given with the values); actives 0.35% (n = 340,000); in the data active means inhibition above about 52%; further: 0 = median of the neutral control wells
PrP 5UTR single: prion 5' UTR mRNA inhibition, cherry-pick retest; inhibition, % at 2.5 µM; actives 48% (n = 1,100); shares compounds with PrP UTR inh; cell-based prion protein 5' UTR reporter, plate reader; in the data active means inhibition above about 54%; inconclusive means no clear call, values can overlap the other calls
Numbers without * were called inactive; i = inactive; ? = inconclusive; nt = not tested or not shown. Only some compounds are listed: those with a hit (about 1.2% of all), similar ones and a draw of the others.

SMILES | PrPC TRFRET | Rv3671c protease | FadD28 binding | UGM FP inh | SSB-PriA inh | PrP UTR inh | PrP 5UTR single
O=C(c1ccco1)N1CCC(Cn2ccnc2-c2ccccc2)CC1 | nt | nt | nt | nt | -15 | nt | nt
CCOC(=O)C1(Cc2ccccc2)CCCN(Cc2ccc(OCC)c(CO)c2)C1 (centres undefined) | 4 | 4 | -3 | -1 | -14 | 52* | 5
COc1cc(/C=C(\C#N)C(=O)NCCc2ccccc2)cc(OC)c1O | -10 | -2 | -2 | -9 | -21 | -11 | nt
CN(C)CCN1C(=O)c2cccc3cc([N+](=O)[O-])cc(c23)C1=O | -17 | nt | -1 | nt | 4 | 66* | 84*
COc1cccc(C(=O)N2CCN(c3cc(N(C)C)cnn3)CC2)c1 | nt | nt | nt | nt | -3 | nt | nt
CCC(CC)c1nnc(NC(=O)C=C(C)C)s1 | nt | nt | nt | nt | 4 | nt | nt
O=C(CN1C(=O)c2ccccc2S1(=O)=O)c1ccc2c(c1)OCCO2 | -8 | -2 | -3 | -2 | 5 | 91* | 93*
Cc1ccc(Cn2c(C(C)Nc3nc(-c4ccc(Cl)c([N+](=O)[O-])c4)cs3)nc3cc(C(F)(F)F)ccc32)cc1 (centres undefined) | 3 | -11 | -4 | 4 | -5 | -19 | nt
CCOC(=O)c1[nH]c2c(c1C)C(=O)CC(c1ccco1)C2 (centres undefined) | 1 | -6 | 0 | 1 | 2 | 61* | 93*
CS(=O)(=O)c1ccc2nc(N3CCN(C(=O)Cn4c(=O)oc5ccccc54)CC3)sc2c1 | nt | nt | nt | nt | 11 | nt | nt
CCCCNC(=O)C1c2cc(OC)c(OC)cc2C(=O)N(C)C1c1cccs1 (centres undefined) | 2 | -2 | -2 | 1 | -12 | 81* | -15
O=c1c2nc(N3CCOCC3)sc2c(-c2ccco2)nn1Cc1ccc(C(F)(F)F)cc1 | nt | nt | nt | nt | 5 | nt | nt
CCSC(=O)N=Nc1ccc(O)cc1 | -11 | nt | -1 | nt | -15 | 56* | 1
CCOC(=O)C1(Cc2ccccc2)CCCCCC1=O (centres undefined) | -1 | nt | -2 | nt | -34 | 55* | 1
NC(Cc1cc(O)c(O)cc1O)C(=O)O (centres undefined) | nt | 30 | nt | 2 | nt | nt | nt
O=C(O)c1ccc(C=NN=Cc2ccco2)cc1 | -4 | nt | -2 | nt | -19 | 62* | 0
CSc1ccccc1NC(=O)C(C)N(C)CC(=O)N1CCN(Cc2ccccc2)CC1 (centres undefined) | 0 | nt | -1 | nt | 1 | 74* | -10
Cc1nn(C(=O)C2CCCC2)c(C)c1S(=O)(=O)N1CCCCC1 | nt | nt | nt | nt | 4 | nt | nt
COc1ccccc1C(=O)Nc1nc2ccccc2[nH]1 | -9 | -13 | -4 | 1 | -5 | 92* | 93*
c1ccc(C(c2c[nH]c3ccccc23)c2c[nH]c3ccccc23)nc1 | -15 | 0 | -1 | -2 | 32 | -28 | nt
COc1ccccc1CNC(=O)c1sc(=S)n(Cc2ccco2)c1N | nt | nt | nt | nt | 32 | nt | nt
N#CC(=C1CCCC1)c1nc(-c2ccccc2)cs1 | -4 | -2 | -2 | 1 | -42 | -138 | nt
O=C(CSc1nnc(-c2ccccc2)o1)Nc1ccccc1F | -3 | 1 | -3 | -2 | -6 | 60* | 59*
O=C(Nc1cccc(-c2ccc(N3CCCCC3)nn2)c1)C(F)(F)F | 6 | -8 | 0 | -2 | 8 | 75* | 68*
O=[N+]([O-])c1cc(/C=N\Nc2nc(-c3ccccc3)cs2)ccc1O | 7 | 5 | 3 | -3 | nt | -42 | nt
SMILES | PrPC TRFRET | Rv3671c protease | FadD28 binding | UGM FP inh | SSB-PriA inh | PrP UTR inh | PrP 5UTR single
COc1cccc2c1-c1c(O)cccc1C2=O | 3 | 3 | -4 | 0 | -24 | -17 | nt
c1ccc(C(Nc2cccnc2)c2ccccc2)cc1 | 1 | nt | -1 | nt | 0 | 71* | -13
O=C(CCSc1ccc(F)cc1)Nc1ccccc1-c1nc2ccccc2s1 | nt | nt | nt | nt | -14 | nt | nt
Cc1ccc2nc(NC(=O)c3ccco3)sc2c1 | 3 | -4 | -3 | 1 | -2 | 59* | 38
Cc1nn(-c2ccccc2Cl)c(Cl)c1/C=N/Nc1nc2ccccc2s1 | 6 | 2 | -3 | 2 | nt | 87* | 81*
Nc1nc2n(n1)C(=O)CC(c1ccccc1[N+](=O)[O-])N2 (centres undefined) | -1 | 0 | -1 | -2 | 10 | 78* | 2
CC(C)S(=O)(=O)c1ccc(-c2nnc(N)o2)cc1 | nt | nt | nt | nt | -8 | nt | nt
Cc1ccc(C(=O)Nc2cc3ccccc3oc2=O)cc1 | 4 | 1 | -2 | -1 | -7 | 86* | 86*
Cc1cccc(/C=N/Nc2ccc3ccccc3n2)c1 | 7 | -3 | -7 | 0 | nt | 75* | 66*
S=c1[nH]nc(-c2ccccc2)n1/N=C/c1cccs1 | nt | -8 | 1 | 0 | nt | -42 | nt
Cc1ccccc1CSc1nccn2nc(-c3ccc(F)cc3)cc12 | nt | nt | nt | nt | -4 | nt | nt
CC1(C)COC(=O)C1OC(=O)c1ccccc1C(=O)O (centres undefined) | nt | nt | nt | nt | -5 | nt | nt
CC(=O)c1ccc(-c2cccs2)s1 | -9 | 15 | -2 | -4 | -25 | 69* | -28
CCc1ccn2cc(-c3ccc4c(c3)OCO4)nc2c1 | -1 | 3 | -1 | 1 | -6 | 74* | 84*
CN(C)CCNC(=O)c1ccc(=O)n(C)n1 | nt | nt | nt | nt | -6 | nt | nt
CC(=O)Nc1cccc(C(=O)N/N=C/c2cccnc2)c1 | 2 | 8 | -1 | 2 | nt | -26 | nt
Cc1c(C(=O)NCC(c2cccc3ccccc23)N2CCOCC2)cccc1[N+](=O)[O-] (centres undefined) | nt | nt | nt | nt | 2 | nt | nt
O=C(c1cc([N+](=O)[O-])ccc1N1CCOCC1)N1CCN(c2ccccc2)CC1 | 4 | 8 | -2 | 1 | nt | 81* | 92*
O=C(Nc1ccccc1)c1cnc2n(c1=O)CCS2 | -3 | -7 | 0 | -1 | -10 | 56* | -39
O=C1Cc2cc(NC(=O)c3cnccn3)ccc2N1 | nt | nt | nt | nt | -10 | nt | nt
O=C(O)c1cccc(N/N=C/c2cccs2)c1 | 2 | 0 | 2 | 3 | nt | 65* | 63*
O=C(N/N=C/c1c(O)ccc2ccccc12)c1ccc[n+](CCO)c1 | -15 | 4 | -1 | -1 | nt | 8 | nt
O=[N+]([O-])c1ccc(N2CCOCC2)c(S(=O)(=O)N2CCOCC2)c1 | -6 | -8 | 0 | -2 | -10 | -1 | nt
O=C(NCc1cccnc1)c1ccccc1Br | -1 | -4 | 0 | 0 | 2 | 77* | 3
C(=N\Nc1nc2ccccc2[nH]1)/c1ccccn1 | 10 | nt | 0 | nt | nt | 52* | ?
CCN(c1ccccc1)S(=O)(=O)c1ccc(C(=O)N(CCCN(C)C)c2nc3cc4c(cc3s2)OCO4)cc1 | -13 | 0 | -3 | -2 | 32 | -7 | nt
CCOC(=O)C1(CC2CCCCO2)CCN(Cc2ccc(OC)cc2F)CC1 (centres undefined) | -6 | 5 | -1 | -2 | 2 | 80* | -15
O=C(c1cnn2ccccc12)N1CCCc2ccccc21 | 5 | -8 | 0 | -3 | -10 | 60* | 32
